# Source: PubChem BioAssay (NCATS)
# Values without a mark were called inactive. Inconclusive results are not listed. Where a call stands in place of a potency, no number is given. The source made the active and inactive calls. Calls come from the whole dose curve; as a rule, active = well fitted curve in the direction sought with a large enough effect; inconclusive = small, poorly fitted or top-dose-only effect, or another doubt; inactive = no such curve, though single readings can be large; an effect the other way counts as inactive or inconclusive.
# How the values were obtained:
# [1] = test system: Zika virus NS2B-NS3 protease (unlinked complex); assay: Primary screen GU Rhodamine qHTS for Zika virus inhibitors: Unlinked NS2B-NS3 protease assay (AID 1347159); note: nearly all actives have a fitted effect of over 60% in size; note: potency is the fitted concentration of half-maximal effect
# Outline: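 Percent inhibition came from the 15-min rise in Rhodamine110 fluorescence (1.5 microM substrate, ~15% conversion), normalized to no-inhibitor and no-enzyme wells and Hill-fitted. Unlinked protease, 25 nM, pH 8.0 Tris buffer; compounds up to 114 microM, 15-min preincubation.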
# [2] = test system: Zika virus NS2B-NS3 protease (linked construct); assay: Primary screen NINDS Rhodamine qHTS for Zika virus inhibitors (AID 1347160); note: nearly all actives have a fitted effect of over 55% in size; note: potency is the fitted concentration of half-maximal effect
# Outline: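 Rhodamine110-peptide cleavage (1.5 µM substrate) by 25 nM linked NS2B-NS3 enzyme at pH 8.0 (Tris, Tween 20), after 15 min RT preincubation with compounds; 15-min fluorescence change normalized to controls and Hill-fitted.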
# [3] = target: Calcium and integrin-binding protein 1 (Homo sapiens) (UniProt Q99828); assay: Primary qHTS for Identification of Calcium Integrin Binding Protein 1 (CIB1) Competitor (AID 1508620);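 note: GST tagged CIB1 binding a fluorescein labelled alphaIIb integrin peptide tracer; top concentration of the series differs between compounds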
# Outline: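 CIB1-GST (1 uM final) and compound incubated 15 min at room temperature before adding FITC-alphaIIb peptide tracer (100 nM final). Competition for binding read by fluorescence polarization (ex 480, em 540) after another 15 min at room temperature.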
# [4] = target: Glutathione peroxidase 1 (Homo sapiens) (UniProt P07203); assay: Primary qHTS Assay for Inhibitors of Recombinant Selenoprotein Glutathione Peroxidase 1 (GPX1) (AID 1845191); note: nearly all actives have a fitted effect of over 65% in size
# Outline: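 NADPH consumption tracked by fluorescence at 340/450 nm between t=0 and t=15 min, room temperature. Final mix: 10 nM GPX1, 100 nM glutathione reductase, 1 mM GSH, 0.5 mM NADPH, 0.5 mM cumene hydroperoxide, 0.01% BSA; 30 min compound–enzyme preincubation.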
# [5] = target: Luciferin 4-monooxygenase (Photinus pyralis) (UniProt P08659); assay: Primary firefly luciferase (FLuc) qHTS assay for identification of artifact compounds. (AID 1845220); conditions: outcome: dose series up to 54.1 µM unless noted; note: nearly all actives have a fitted effect of over 60% in size
# Outline: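 Compounds sat 15 min at room temperature with 10 uM luciferin and 10 uM ATP (pH 7.6 Tris acetate). Firefly luciferase (10 nM final) was then added, and luminescence was read 5 min later. Data normalized to no-enzyme and DMSO controls were Hill-fitted.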
# [6] = Primary fluorescence-based thiol-reactive (MSTI) qHTS assay for identification of artifact compounds. (AID 1845221); note: nearly all actives have a fitted effect of over 65% in size; note: potency is the fitted concentration of half-maximal effect
# Outline: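 MSTI probe at 4 uM final in 2% DMSO/PBS pH 7.4; compounds, 1 h at room temperature in dark. Fluorescence Ex/Em 525/598 nm, normalised to Acetyl-MSTI and MSTI, fitted to 4-parameter Hill.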
# [7] = test system: Nanoluciferase (engineered Oplophorus gracilirostris luciferase); assay: Primary Nanoluciferase (NLuc) qHTS assay for identification of artifact compounds. (AID 1845222)
# Outline: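 Luminescence from secreted NLuc (filtered, 1:55-diluted S16 cell medium) read 5 min after Nano-Glo substrate; compounds preincubated 15 min, RT. Hill fits of inhibition normalized to DMSO and no-enzyme.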
# [8] = Primary redox qHTS assay for identification of artifact compounds. (AID 1845223)
# Outline: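 Redox-cycling detection via DTT (250 uM final) oxidation coupled to Amplex Red (25 uM)/HRP (250 mU/mL) in HBSS. 15 min preincubation plus 30 min after DTT, room temperature. Ex/Em 525/598 nm; 4-parameter Hill fit against DMSO and 10 uM DA3003.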
# NIH3T3 = assay: Cytotoxic Profiling of Annotated Libraries Using Quantitative High-Throughput Screening (AID 1296008); conditions: Five cell lines viability, CellTiter-Glo ATP luminescence, 48-72 h; max response: stronger effect = lower value; note: nearly all actives have a fitted effect of over 60% in size; note: potency is the fitted concentration of half-maximal effect
# Outline: (§1)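 Cytotoxicity was measured as CellTiter-Glo ATP luminescence, read after 10 min at room temperature. Compound treatment of the cells lasted 48 or 72 hr at 37 degrees Celsius in a qHTS format.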
# C33A = assay: Primary qHTS to identify gynecologic anti-cancer compounds using libraries of approved drugs and bioactive compounds (AID 1345084); conditions: Gynecologic cancer cell panel viability, ATPlite luminescence, 48 h; series mostly up to 57.5 µM; note: nearly all actives have a fitted effect of over 55% in size; note: potency is the fitted concentration of half-maximal effect
# Outline: (§2)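 Cells, 1,000 per well, plated 16 h, then exposed 48 h at 37 C to compounds. Viability by ATPlite luminescence after 15 min at room temperature.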
# CASKI = assay: as above; conditions: Gynecologic cancer cell panel viability, ATPlite luminescence, 48 h; series mostly up to 57.5 µM
# Outline: as §2
# Es-2 = assay: as above; conditions: Gynecologic cancer cell panel viability, ATPlite luminescence, 48 h; series mostly up to 57.5 µM
# Outline: as §2
# JEG-3 = assay: as above; conditions: Gynecologic cancer cell panel viability, ATPlite luminescence, 48 h; series mostly up to 57.5 µM
# Outline: as §2
# OV90 = assay: as above; conditions: Gynecologic cancer cell panel viability, ATPlite luminescence, 48 h; series mostly up to 57.5 µM
# Outline: as §2
# PA-1 = assay: as above; conditions: Gynecologic cancer cell panel viability, ATPlite luminescence, 48 h; series mostly up to 57.5 µM
# Outline: as §2
# Tov-21-G = assay: as above; conditions: Gynecologic cancer cell panel viability, ATPlite luminescence, 48 h; series mostly up to 57.5 µM
# Outline: as §2
# Tov112D = assay: as above; conditions: Gynecologic cancer cell panel viability, ATPlite luminescence, 48 h; series mostly up to 57.5 µM
# Outline: as §2
# HaCat = assay: Cytotoxic Profiling of Annotated Libraries Using Quantitative High-Throughput Screening (AID 1296008); conditions: Five cell lines viability, CellTiter-Glo ATP luminescence, 48-72 h; max response: stronger effect = lower value; note: nearly all actives have a fitted effect of over 60% in size; note: potency is the fitted concentration of half-maximal effect
# Outline: as §1
# Hek293T = assay: Primary qHTS to identify gynecologic anti-cancer compounds using libraries of approved drugs and bioactive compounds (AID 1345084); conditions: Gynecologic cancer cell panel viability, ATPlite luminescence, 48 h, control line for the selectivity index; series mostly up to 57.5 µM; note: nearly all actives have a fitted effect of over 55% in size; note: potency is the fitted concentration of half-maximal effect
# Outline: as §2
# [9] = target: Phospholipid hydroperoxide glutathione peroxidase GPX4 (Homo sapiens) (UniProt P36969); assay: Primary qHTS Assay for Inhibitors of Recombinant Selenoprotein Glutathione Peroxidase 4 (GPX4) (AID 1845192); note: nearly all actives have a fitted effect of over 65% in size
# Outline: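 NADPH consumption followed by fluorescence at 340/450 nm, t=0 and after 15 min at room temperature. Reaction started with cumene hydroperoxide (0.5 mM final) after 30 min compound–GPX4 preincubation; final 200 nM GPX4, 100 nM GR, 1 mM GSH, 0.5 mM NADPH.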
# Sequence of Phospholipid hydroperoxide glutathione peroxidase GPX4 (Homo sapiens) (P36969 whole entry, looked up): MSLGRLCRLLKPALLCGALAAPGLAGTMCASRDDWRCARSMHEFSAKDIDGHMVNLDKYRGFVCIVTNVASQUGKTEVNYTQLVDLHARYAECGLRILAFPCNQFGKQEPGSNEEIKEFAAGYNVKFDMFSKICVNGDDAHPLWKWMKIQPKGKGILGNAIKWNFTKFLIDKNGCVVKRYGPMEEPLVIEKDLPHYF
# Sequence of Glutathione peroxidase 1 (Homo sapiens) (P07203 whole entry, looked up): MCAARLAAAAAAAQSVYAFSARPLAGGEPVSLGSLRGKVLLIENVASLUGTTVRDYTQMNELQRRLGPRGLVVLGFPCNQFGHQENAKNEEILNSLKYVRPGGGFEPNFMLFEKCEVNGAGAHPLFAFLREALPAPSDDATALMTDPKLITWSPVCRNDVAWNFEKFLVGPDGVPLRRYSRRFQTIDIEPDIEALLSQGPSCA
# Sequence of Calcium and integrin-binding protein 1 (Homo sapiens) (Q99828 whole entry, looked up): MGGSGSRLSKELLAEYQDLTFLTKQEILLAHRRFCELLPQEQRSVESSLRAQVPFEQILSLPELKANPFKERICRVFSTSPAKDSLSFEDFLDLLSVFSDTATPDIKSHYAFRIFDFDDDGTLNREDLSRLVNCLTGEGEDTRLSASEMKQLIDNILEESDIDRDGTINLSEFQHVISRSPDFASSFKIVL
smiles,measurement,setting,value
C[C@H](Nc1ncnc2nc[nH]c12)c1nc2ccc(F)cc2c(=O)n1-c1ccccc1,Potency,[1],inactive
same,Potency,[2],inactive
same,Potency,[3],inactive
same,Potency,[4],inactive
same,outcome,[5],inactive
same,Potency,[6],inactive
same,Potency,[7],inactive
same,Potency,[8],inactive
same,Potency,NIH3T3,13 µM (active)
same,Potency,C33A,inactive
same,Potency,CASKI,inactive
same,Potency,Es-2,inactive
same,Potency,JEG-3,inactive
same,Potency,OV90,inactive
same,Potency,PA-1,inactive
same,Potency,Tov-21-G,inactive
same,Potency,Tov112D,inactive
COc1cc2c(cc1O)C1(C)CCC(O)C(C)(C)C1CC2=O (centres undefined),Potency,[1],inactive
same,Potency,[2],inactive
same,Potency,[3],inactive
same,Potency,[4],inactive
same,outcome,[5],inactive
same,Potency,[7],inactive
same,Potency,[8],inactive
same,outcome,HaCat,inactive
same,outcome,NIH3T3,inactive
same,Potency,C33A,inactive
same,Potency,CASKI,inactive
same,Potency,Es-2,inactive
same,Potency,Hek293T,inactive
same,Potency,JEG-3,inactive
same,Potency,OV90,inactive
same,Potency,PA-1,inactive
same,Potency,Tov-21-G,inactive
same,Potency,Tov112D,inactive
CO[C@H]1C[C@H](O[C@H]2CC[C@]3(C=O)[C@H]4CC[C@]5(C)[C@@H](C6=CC(=O)OC6)CC[C@]5(O)[C@@H]4CC[C@]3(O)C2)O[C@H](C)[C@H]1O,Potency,[1],inactive
same,Potency,[2],inactive
same,Potency,[3],inactive
same,Potency,[4],inactive
same,Potency,[9],inactive
same,outcome,[5],inactive [at 25.7 µM]
same,Potency,[6],inactive
same,Potency,[8],inactive
same,Potency,HaCat,0.356 µM (active)
same,outcome,NIH3T3,inactive
same,Potency,C33A,0.1 µM (active)
same,Potency,Es-2,0.141 µM (active)
same,Potency,Hek293T,0.224 µM (active)
same,Potency,OV90,0.891 µM (active)
same,Potency,PA-1,0.141 µM (active)
same,Potency,Tov-21-G,0.141 µM (active)
same,Potency,Tov112D,0.0891 µM (active)
CC1=CC2/C=C(\C)CCC(O)C(O)/C=C/C(=O)OC23C(=O)NC(CC(C)C)C3C1C (centres undefined),Potency,[1],inactive
same,Potency,[3],inactive
same,Potency,[4],inactive
same,Potency,[9],inactive
same,outcome,[5],inactive
same,Potency,[6],inactive
same,Potency,[8],inactive
same,outcome,HaCat,inactive
same,max response,NIH3T3,-15.3%
same,Potency,C33A,inactive
same,Potency,CASKI,inactive
same,Potency,Es-2,inactive
same,Potency,Hek293T,inactive
same,Potency,JEG-3,inactive
same,Potency,OV90,inactive
same,Potency,PA-1,inactive
same,Potency,Tov-21-G,inactive
same,Potency,Tov112D,inactive
CCOC(=O)Nc1ccc(NCc2c(C)cc(C)cc2C)cc1N,Potency,[1],inactive
same,Potency,[2],inactive
same,Potency,[3],inactive
same,Potency,[9],inactive
same,outcome,[5],inactive
same,Potency,[8],inactive
same,max response,NIH3T3,0.149%
same,Potency,C33A,inactive
same,Potency,CASKI,inactive
same,Potency,Es-2,inactive
same,Potency,Hek293T,inactive
same,Potency,JEG-3,inactive
same,Potency,OV90,inactive
same,Potency,PA-1,inactive
same,Potency,Tov-21-G,inactive
same,Potency,Tov112D,inactive
CC/C=C/C=C/C1(C)OC(OC)=C(C(=O)C2C(C)C(=O)c3cc(OC)c(O)c(O)c3C2(C)O)C1=O (centres undefined),Potency,[1],6.31 µM (active)
same,Potency,[2],10 µM (active)
same,Potency,[3],inactive
same,Potency,[4],inactive
same,Potency,[9],inactive
same,outcome,[5],inactive [at 25.7 µM]
same,Potency,[6],1.3 µM (active)
same,Potency,[7],inactive
same,Potency,[8],inactive
same,Potency,C33A,inactive
same,Potency,CASKI,inactive
same,Potency,Hek293T,inactive
same,Potency,JEG-3,inactive
same,Potency,OV90,inactive
same,Potency,Tov112D,inactive
Cc1[nH]c2ccc(Cl)cc2c1CCN(C)C,Potency,[1],inactive
same,Potency,[2],inactive
same,Potency,[3],inactive
same,Potency,[4],inactive
same,Potency,[9],inactive
same,outcome,[5],inactive
same,Potency,[6],inactive
same,Potency,[7],inactive
same,Potency,[8],inactive
same,outcome,NIH3T3,inactive
same,Potency,C33A,inactive
same,Potency,CASKI,inactive
same,Potency,Es-2,inactive
same,Potency,Hek293T,inactive
same,Potency,JEG-3,inactive
same,Potency,OV90,inactive
same,Potency,PA-1,inactive
same,Potency,Tov-21-G,inactive
same,Potency,Tov112D,inactive
O=C1CN=C(c2cccc(Br)c2)c2oc3ccccc3c2N1,Potency,[1],inactive
same,Potency,[2],inactive
same,Potency,[3],inactive
same,Potency,[9],inactive
same,outcome,[5],inactive
same,Potency,[6],inactive
same,Potency,[7],inactive
same,Potency,[8],inactive
same,Potency,C33A,inactive
same,Potency,CASKI,inactive
same,Potency,Es-2,inactive
same,Potency,OV90,inactive
same,Potency,Tov-21-G,inactive
CC(=O)O[C@H]1C[C@@H](C)O[C@H]2O[C@@H]3CC4CC[C@@H]5C(CC[C@]6(C)[C@@H](C7=CC(=O)OC7)CC[C@]56O)[C@@]4(C=O)C[C@H]3O[C@]21O (some centres undefined),Potency,[2],inactive
same,Potency,[3],inactive
same,Potency,[4],inactive
same,outcome,[5],inactive
same,Potency,[6],inactive
same,Potency,[7],inactive
same,Potency,HaCat,0.172 µM (active)
same,Potency,C33A,0.1 µM (active)
same,Potency,CASKI,0.562 µM (active)
same,Potency,Es-2,0.126 µM (active)
same,Potency,Hek293T,0.158 µM (active)
same,Potency,OV90,0.562 µM (active)
same,Potency,PA-1,0.126 µM (active)
same,Potency,Tov-21-G,0.1 µM (active)
same,Potency,Tov112D,0.1 µM (active)
O=C1Nc2ccc3ncsc3c2/C1=C/c1cnc[nH]1,Potency,[1],inactive
same,Potency,[4],inactive
same,outcome,[5],inactive
same,Potency,[6],inactive
same,Potency,[7],inactive
same,Potency,[8],inactive
same,Potency,HaCat,4.11 µM (active)
same,Potency,OV90,inactive
same,Potency,PA-1,7.94 µM (active)
COC1CC(OC2CCC3(C=O)C(CCC4C3CCC3(C)C(C5=CC(=O)OC5)CCC43O)C2)OC(C)C1O (centres undefined),Potency,[3],inactive
same,Potency,[4],inactive
same,Potency,[9],inactive
same,outcome,[5],inactive [at 25.7 µM]
same,Potency,[7],inactive
same,Potency,HaCat,2.82 µM (active)
same,max response,NIH3T3,0.727%
same,Potency,C33A,0.141 µM (active)
same,Potency,CASKI,1 µM (active)
same,Potency,Es-2,0.251 µM (active)
same,Potency,Hek293T,0.251 µM (active)
same,Potency,JEG-3,0.631 µM (active)
same,Potency,OV90,1 µM (active)
same,Potency,PA-1,0.199 µM (active)
same,Potency,Tov-21-G,0.178 µM (active)
same,Potency,Tov112D,0.1 µM (active)
C[C@H]1CCC[C@H](O)CCC/C=C/c2cc(O)cc(O)c2C(=O)O1,Potency,[2],inactive
same,Potency,[3],inactive
same,outcome,[5],inactive
same,Potency,[6],inactive
same,Potency,[7],inactive
same,Potency,[8],inactive
same,outcome,NIH3T3,inactive
same,Potency,C33A,inactive
same,Potency,CASKI,inactive
same,Potency,Es-2,inactive
same,Potency,Hek293T,inactive
same,Potency,JEG-3,inactive
same,Potency,OV90,inactive
same,Potency,PA-1,inactive
same,Potency,Tov-21-G,inactive
same,Potency,Tov112D,inactive
